Values joined by “and” are separate entries in the source; they are usually repeats but may differ in a detail not shown here. Identical values can stand only once. Active and inactive are the calls of the source.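 How the source made its calls, unless noted: active means normalized viability below 100% at a tested concentration; inactive means the rest.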
Experiments:
[1] = stimulators of nuclear beta-catenin in C2C12, primary screen, imaging, WNT3A-conditioned medium, mouse C2C12, NPC library (AID 1117326; in the data active means nuclear beta-catenin stimulation mostly above about 4.2%, no sharp cut-off; inactive means mostly below about 10%); settings: stronger effect = higher value
[2] = stimulators of insulin release from INS-1E, primary screen, cell-based, 5 mM glucose, NPC library (AID 1117329;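 active means compound raises insulin release from rat beta cells at 5 mM glucose, no numeric limit stated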); settings: rat INS-1E insulin secretion, at 10 µM, stronger effect = higher value
[3] = growth inhibition of GSK3B-pretreated HCT116 cells – cell-based, CellTiter-Glo, 0.2 to 20 µM (AID 1117336;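 active means compounds lowering colon cancer cell viability after pretreatment blocking the GSK3B kinase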); settings: HCT116 viability after GSK3B inhibitor, at 20 µM, stronger effect = higher value
[4] = inhibition of endothelial tube formation, primary screen, imaging, VEGF stimulated, CD31 staining, tube area, NPC library (AID 1117340;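 active means compound that reduces growth-factor-driven endothelial tube area in a mixed cell culture, no cutoff stated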); settings: VEGF-stimulated ADSC/ECFC co-culture, at 10 µM, stronger effect = higher value
[5] = glucagon-like peptide 1 release enhancers, primary assay, NCI-H716 cell line, NPC library (AID 1117341;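 active means compound raises GLP1 secretion from the human gut endocrine cells, with no numeric limit stated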); settings: NCI-H716 cells, at 10 µM, stronger effect = higher value
[6] = HCT116 colon cancer cell growth inhibition, primary screen, CellTiter-Glo luminescence, NPC library (AID 1117342;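 active means compounds that lower survival of HCT116 colon cancer cells in the luminescence readout, no numeric limit stated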); settings: at 20 µM (top of the series)
[7] = CellTiter-Glo luminescent readout of SW480 viability loss, NPC library primary (AID 1117343;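 active means compounds that lower viability of the colon cancer cells in the luminescence readout, with no numeric limit stated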); settings: CellTiter-Glo luminescence; at 20 µM (top of the series)
[8] = decreased DLD-1 cellular survival, CellTiter-Glo luminescent readout, NPC compound collection, primary HTS (AID 1117346;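 active means compounds that lower survival of DLD-1 colon cancer cells in the luminescence readout, no cutoff given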); settings: DLD-1 viability, CellTiter-Glo luminescence; at 20 µM (top of the series)
[9] = target: 6-phosphogluconate dehydrogenase, decarboxylating (Homo sapiens) (UniProt P52209); test: 6PGD enzyme inhibitors, primary screen, biochemical, human, recombinant enzyme, NADPH absorbance (AID 1159550;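 active means at least 20% inhibition of 6-phosphogluconate dehydrogenase activity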); settings: recombinant 6PGD, NADPH absorbance 341 nm; at 10 µM; stronger effect = higher value
Sequence of 6-phosphogluconate dehydrogenase, decarboxylating (Homo sapiens) (P52209 whole entry, looked up): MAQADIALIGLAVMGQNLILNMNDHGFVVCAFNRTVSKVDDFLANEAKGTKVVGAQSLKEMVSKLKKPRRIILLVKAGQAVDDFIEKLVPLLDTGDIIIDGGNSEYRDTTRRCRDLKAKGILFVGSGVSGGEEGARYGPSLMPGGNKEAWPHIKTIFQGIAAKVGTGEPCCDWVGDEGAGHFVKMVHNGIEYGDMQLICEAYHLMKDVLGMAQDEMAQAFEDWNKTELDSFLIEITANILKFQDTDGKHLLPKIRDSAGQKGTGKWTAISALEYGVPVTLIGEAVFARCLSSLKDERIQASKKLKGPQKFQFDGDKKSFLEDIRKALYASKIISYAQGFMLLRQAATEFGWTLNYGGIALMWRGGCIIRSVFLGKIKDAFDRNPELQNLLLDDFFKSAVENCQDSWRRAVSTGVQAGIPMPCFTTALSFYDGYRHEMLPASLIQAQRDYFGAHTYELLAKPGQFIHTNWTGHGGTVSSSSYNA

[10] = differential killing of epithelial or mesenchymal cells, primary screen, imaging, PC-3E GFP, TEM4-18 mCherry, co-culture (AID 1345086;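 active means compounds killing one labelled cell type while sparing the other, by normalised counts and ratio limits, not self-fluorescent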;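 on all read-outs here: cells exposed to compound for 72 h before imaging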;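 on red/green cell ratio (normalised): normalised mesenchymal count divided by normalised epithelial count so high means epithelial killing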); settings: imaging cell counts, at 1 µM; for red/green cell ratio (normalised): actives lie on both sides, counts scaled to control wells, 1 = unselective
[11] = survival rescue of mitochondrial mutant cells in low glucose, primary screen, MELAS cybrids, Rieske KO mouse fibroblasts, CellTiter-Glo (AID 1508586;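 active means mean z-score across replicates of 1.96 or higher in either the MELAS or the Rieske mutant cell line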;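 further: z relative to plate mean and SD of compound and empty wells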)
[12] = target: NAD(+) hydrolase SARM1 (Homo sapiens) (UniProt Q6SZW1); test: SARM1 TIR NADase inhibitors, cell lysate, NAD-Glo luminescence (AID 1508614;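 active means compound whose remaining NAD level is above about 45 nM, limit read from the data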); settings: SAM-TIR HEK293T lysate NADase, at 1 µM, stronger effect = higher value
Sequence of NAD(+) hydrolase SARM1 (Homo sapiens) (Q6SZW1 whole entry, looked up, the tested form may be a part): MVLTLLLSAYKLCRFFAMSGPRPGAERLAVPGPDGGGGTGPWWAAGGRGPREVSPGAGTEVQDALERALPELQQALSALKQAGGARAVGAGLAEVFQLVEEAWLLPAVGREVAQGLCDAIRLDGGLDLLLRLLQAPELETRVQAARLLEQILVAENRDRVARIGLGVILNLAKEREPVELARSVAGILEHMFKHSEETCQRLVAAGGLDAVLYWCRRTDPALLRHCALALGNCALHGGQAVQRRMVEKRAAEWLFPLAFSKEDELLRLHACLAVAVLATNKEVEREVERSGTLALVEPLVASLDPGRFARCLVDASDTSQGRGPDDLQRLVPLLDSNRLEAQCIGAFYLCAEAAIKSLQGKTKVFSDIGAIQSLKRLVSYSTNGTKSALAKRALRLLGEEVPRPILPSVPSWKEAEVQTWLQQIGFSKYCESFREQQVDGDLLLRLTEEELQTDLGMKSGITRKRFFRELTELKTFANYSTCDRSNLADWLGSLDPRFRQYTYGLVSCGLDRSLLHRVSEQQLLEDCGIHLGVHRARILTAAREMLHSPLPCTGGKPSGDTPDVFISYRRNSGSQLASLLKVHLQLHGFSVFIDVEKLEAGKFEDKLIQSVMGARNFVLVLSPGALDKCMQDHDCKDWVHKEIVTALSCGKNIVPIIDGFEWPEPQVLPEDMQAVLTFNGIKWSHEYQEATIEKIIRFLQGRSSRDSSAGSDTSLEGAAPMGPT

[13] = target: Mitogen-activated protein kinase 7 (Homo sapiens) (UniProt Q13164); test: ERK5 transactivation activators in reporter cells, primary screen, cell-based, HTS (AID 1508626;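 active means luciferase signal above three times the same-plate solvent-only control wells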;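 further: luciferase driven by Gal4-ERK5 fusion binding five Gal4 sites before minimal TATA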); settings: HeLa Gal4-ERK5 transactivation, 18 h, at 5 µM, stronger effect = higher value
Sequence of Mitogen-activated protein kinase 7 (Homo sapiens) (Q13164 whole entry, looked up, the tested form may be a part): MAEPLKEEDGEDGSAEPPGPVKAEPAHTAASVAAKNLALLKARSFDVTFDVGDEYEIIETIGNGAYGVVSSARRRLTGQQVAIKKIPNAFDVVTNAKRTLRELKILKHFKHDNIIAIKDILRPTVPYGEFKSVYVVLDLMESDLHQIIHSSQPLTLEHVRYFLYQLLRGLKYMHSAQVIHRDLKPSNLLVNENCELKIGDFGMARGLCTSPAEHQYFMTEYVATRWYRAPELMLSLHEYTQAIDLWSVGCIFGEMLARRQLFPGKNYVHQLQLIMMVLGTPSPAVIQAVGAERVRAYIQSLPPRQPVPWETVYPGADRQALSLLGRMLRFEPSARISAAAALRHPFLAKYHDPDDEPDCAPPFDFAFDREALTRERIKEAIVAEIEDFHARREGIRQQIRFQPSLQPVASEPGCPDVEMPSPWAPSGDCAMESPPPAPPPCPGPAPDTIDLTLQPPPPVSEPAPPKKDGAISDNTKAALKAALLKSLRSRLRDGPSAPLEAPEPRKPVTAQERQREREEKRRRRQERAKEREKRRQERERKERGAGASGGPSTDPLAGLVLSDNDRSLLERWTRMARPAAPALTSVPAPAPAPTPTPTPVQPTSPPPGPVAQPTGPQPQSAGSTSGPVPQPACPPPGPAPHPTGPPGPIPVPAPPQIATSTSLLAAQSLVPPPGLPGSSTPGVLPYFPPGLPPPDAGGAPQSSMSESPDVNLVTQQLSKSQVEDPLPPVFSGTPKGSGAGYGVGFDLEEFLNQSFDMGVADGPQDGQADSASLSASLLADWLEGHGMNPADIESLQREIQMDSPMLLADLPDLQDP

[14] = modulation of C. elegans fzo-1 (AID 1259413; call rule not given here;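 further: fzo-1 mutant C. elegans worms in liquid wells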); settings: C. elegans fzo-1 modulator screen, mean read-out; stronger effect = higher value
[15] = sensitizers of A549 cells to miR-34 induction, primary screen, imaging, A549 dox-inducible miR-34, nuclei and caspase counts (AID 1347080;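 active means compounds whose cell count with miR-34 switched on is under 0.7 times the count with it off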); settings: A549 miR-34 inducible, Hoechst nuclei count, 48 h
F380Y = test: modulators of BK channel variants, profiling panel, selectivity assay, cell-based, U2OS BacMam, thallium flux, beta subunits (AID 1259406;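 active means thallium flux through the channel raised or lowered by more than 3 SD from vehicle-only wells, actives on both sides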;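 further: initial slope of Thallos dye fluorescence rise after thallium is added; log ratio against the mean of 0.3% DMSO vehicle wells on the same plate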); settings: at 30 µM
F380Y/beta1 = test: as above; settings: at 30 µM
F380Y/beta2Delta = test: as above; settings: at 30 µM
[16] = ovarian cancer cell viability with rucaparib, profiling panel, oncology-focused library, rucaparib conditional (AID 1508598); settings: patient-derived ovarian cancer cells, CellTiter-Glo viability, 144 h, stronger effect = lower value
[17] = measured here: epithelial PC-3E GFP cell survival
[18] = measured here: mesenchymal TEM4-18 mCherry cell survival
[19] = MELAS cybrid survival, CellTiter-Glo 48 h, stronger effect = higher value
[20] = Rieske KO mouse fibroblast survival, CellTiter-Glo 72 h

COC(=O)c1ccc(O)cc1
nuclear beta-catenin stimulation ([1]; at 10 µM): 1.3% (inactive)
nuclear beta-catenin stimulation ([1]; stimulation, at 2 µM): 0.3%
insulin secretion stimulation [2]: -1.8% (inactive)
viability decrease [3]: -8.75% (inactive)
tube area decrease [4]: 4.5% (inactive)
GLP1 secretion stimulation [5]: 0.6% (inactive)
inhibition of viability [6]: -9.8% (inactive)
viability decrease (inhibition) [7]: 18.8% (inactive)
viability decrease (inhibition) [8]: -6.75% (inactive)

O=C(O)CNC(=O)c1ccccc1I
nuclear beta-catenin stimulation ([1]; at 10 µM): -0.5% (inactive)
nuclear beta-catenin stimulation ([1]; stimulation, at 2 µM): 1.7%
insulin secretion stimulation [2]: 0.3% (inactive)
viability decrease [3]: 16% (inactive)
tube area decrease [4]: 5.3% (inactive)
GLP1 secretion stimulation [5]: 0.7% (inactive)
inhibition of viability [6]: 4.1% (inactive)
viability decrease (inhibition) [7]: 10.4% (inactive)
viability decrease (inhibition) [8]: -17.7% (inactive)

CCN(CC)CCCC(C)Nc1ccnc2cc(Cl)ccc12 (centres undefined)
nuclear beta-catenin stimulation ([1]; at 10 µM): 1.4% (inactive)
nuclear beta-catenin stimulation ([1]; stimulation, at 2 µM): -0.7%
insulin secretion stimulation [2]: 11.2% (inactive)
viability decrease [3]: -10.8% (inactive)
tube area decrease [4]: 23% (inactive)
GLP1 secretion stimulation [5]: 6.3% (inactive)
inhibition of viability [6]: 19.9% (inactive)
viability decrease (inhibition) [7]: 31.4% (inactive)
viability decrease (inhibition) [8]: 5.6% (inactive)
inhibition [9]: 7.49% (inactive)
red/green cell ratio (normalised) [10]: 1.21 (inactive)
normalised cell number [10, 17]: 0.99
normalised cell number [10, 18]: 1.2
z-score [11, 19]: 0.423 (inactive) and -0.395 (inactive)
z-score [11, 20]: 0.725 and -1.28
remaining NAD [12]: 10 nM (inactive)
luciferase signal [13]: 40 AU (inactive)

C[C@@H]1C[C@H]2[C@@H]3CCC4=CC(=O)C=C[C@]4(C)[C@@]3(F)[C@@H](O)C[C@]2(C)[C@@]1(O)C(=O)COC(=O)c1ccncc1
nuclear beta-catenin stimulation ([1]; at 10 µM): 2.8% (inactive)
nuclear beta-catenin stimulation ([1]; stimulation, at 2 µM): 2.8%
insulin secretion stimulation [2]: -1% (inactive)
viability decrease [3]: -41.3% (inactive)
tube area decrease [4]: -2.4% (inactive)
GLP1 secretion stimulation [5]: -1.9% (inactive)
inhibition of viability [6]: -4.43% (inactive)
viability decrease (inhibition) [7]: 5.8% (inactive)
viability decrease (inhibition) [8]: -18.6% (inactive)

CCOC(=O)[C@H](CCc1ccccc1)N[C@H]1CCc2ccccc2N(CC(=O)O)C1=O
nuclear beta-catenin stimulation ([1]; at 10 µM): 27.7% (inactive)
nuclear beta-catenin stimulation ([1]; stimulation, at 2 µM): 2.2%
insulin secretion stimulation [2]: 1.1% (inactive)
viability decrease [3]: -40.3% (inactive)
tube area decrease [4]: 33.7% (inactive)
GLP1 secretion stimulation [5]: 16.1% (inactive)
inhibition of viability [6]: 51.1% (active)
viability decrease (inhibition) [7]: 102% (active)
viability decrease (inhibition) [8]: 44.2% (inactive)
inhibition [9]: -6.81% (inactive)
mean signal [14]: 261 (inactive)
red/green cell ratio (normalised) [10]: 0.73 (inactive)
normalised cell number [10, 17]: 1.36
normalised cell number [10, 18]: 0.98
fold change ([15]; stronger effect = lower value, cell number ratio, induced over uninduced): 0.89 (inactive) and 0.936 (inactive)
fold change ([15]; measured here: relative caspase fold change +Dox/-Dox): 2.29 and 1.38
cell count ([15]; measured here: total cells with miR-34 induction, stronger effect = lower value): 9000 and 10300
cell count ([15]; measured here: total cells without miR-34 induction): 10100 and 11000
z-score [11, 19]: 0.369 (inactive)
z-score [11, 20]: 0.328
remaining NAD [12]: 10 nM (inactive)
luciferase signal [13]: 92 AU (inactive)
log fold change Tl+ flux (F380Y): -0.0356 (inactive)
log fold change Tl+ flux (F380Y/beta1): 0.0148 (inactive)
log fold change Tl+ flux (F380Y/beta2Delta): -0.052 (inactive)

Clc1cccc(Cl)c1NC1=NCCN1
nuclear beta-catenin stimulation ([1]; at 10 µM): 0.7% (inactive)
nuclear beta-catenin stimulation ([1]; stimulation, at 2 µM): 0.7%
insulin secretion stimulation [2]: 1.9% (inactive)
viability decrease [3]: -10.4% (inactive)
tube area decrease [4]: -5.1% (inactive)
GLP1 secretion stimulation [5]: 1% (inactive)
inhibition of viability [6]: -0.6% (inactive)
viability decrease (inhibition) [7]: -15.3% (inactive)
viability decrease (inhibition) [8]: -4.9% (inactive)
inhibition [9]: 13.3% (inactive)
mean signal [14]: 231 (inactive)
red/green cell ratio (normalised) [10]: 1.14 (inactive)
normalised cell number [10, 17]: 1.33
normalised cell number [10, 18]: 1.52
z-score [11, 19]: -0.353 (inactive) and 0.0276 (inactive) and 0.719 (inactive)
z-score [11, 20]: 0.516 and -0.377 and -0.412
remaining NAD [12]: 10 nM (inactive)
luciferase signal [13]: 64 AU (inactive)
log fold change Tl+ flux (F380Y): 0.0065 (inactive)
log fold change Tl+ flux (F380Y/beta1): 0.0554 (inactive)
log fold change Tl+ flux (F380Y/beta2Delta): 0.0431 (inactive)

CC[C@@H]([C@H](C)O)n1ncn(-c2ccc(N3CCN(c4ccc(OC[C@@H]5CO[C@@](Cn6cncn6)(c6ccc(F)cc6F)C5)cc4)CC3)cc2)c1=O
nuclear beta-catenin stimulation ([1]; at 10 µM): 51.6% (active)
nuclear beta-catenin stimulation ([1]; stimulation, at 2 µM): 8.2%
insulin secretion stimulation [2]: 1.4% (inactive)
viability decrease [3]: 11.8% (inactive)
tube area decrease [4]: 97.9% (active)
GLP1 secretion stimulation [5]: 4.8% (inactive)
inhibition of viability [6]: 77.7% (active)
viability decrease (inhibition) [7]: 83.8% (active)
viability decrease (inhibition) [8]: 24.1% (inactive)

NC12CC3CC(CC(C3)C1)C2
nuclear beta-catenin stimulation ([1]; at 10 µM): 2.1% (inactive)
nuclear beta-catenin stimulation ([1]; stimulation, at 2 µM): 1.9%
insulin secretion stimulation [2]: 2.4% (inactive)
viability decrease [3]: 7.6% (inactive)
tube area decrease [4]: 3.9% (inactive)
GLP1 secretion stimulation [5]: 6.5% (inactive)
inhibition of viability [6]: 30.7% (inactive)
viability decrease (inhibition) [7]: 56.6% (active)
viability decrease (inhibition) [8]: 14.6% (inactive)
inhibition [9]: -14.3% (inactive)
mean signal [14]: 230 (inactive)
red/green cell ratio (normalised) [10]: 1.38 (inactive)
normalised cell number [10, 17]: 0.95
normalised cell number [10, 18]: 1.32
z-score [11, 19]: -0.372 (inactive) and -0.42 (inactive) and -0.564 (inactive)
z-score [11, 20]: -0.543 and 0.116 and -0.0986
remaining NAD [12]: 10 nM (inactive)
luciferase signal [13]: 44 AU (inactive)
log fold change Tl+ flux (F380Y): -0.0507 (inactive)
log fold change Tl+ flux (F380Y/beta1): 0.00169 (inactive)
log fold change Tl+ flux (F380Y/beta2Delta): 0.0403 (inactive)

O=C(O)C1CSC(C(=O)O)N1 (centres undefined)
nuclear beta-catenin stimulation ([1]; at 10 µM): 0.7% (inactive)
nuclear beta-catenin stimulation ([1]; stimulation, at 2 µM): 1.2%
insulin secretion stimulation [2]: -0.4% (inactive)
viability decrease [3]: -6.8% (inactive)
tube area decrease [4]: -2.5% (inactive)
GLP1 secretion stimulation [5]: -3.3% (inactive)
inhibition of viability [6]: 2.5% (inactive)
viability decrease (inhibition) [7]: 4% (inactive)
viability decrease (inhibition) [8]: -8.7% (inactive)

O=C1CCC(N2C(=O)c3ccccc3C2=O)C(=O)N1 (centres undefined)
nuclear beta-catenin stimulation ([1]; at 10 µM): 2.4% (inactive)
nuclear beta-catenin stimulation ([1]; stimulation, at 2 µM): 2.1%
insulin secretion stimulation [2]: 0.6% (inactive)
viability decrease [3]: -12.6% (inactive)
tube area decrease [4]: 5.6% (inactive)
GLP1 secretion stimulation [5]: -3.8% (inactive)
inhibition of viability [6]: 6.9% (inactive)
viability decrease (inhibition) [7]: 11.1% (inactive)
viability decrease (inhibition) [8]: 53.7% (active)
inhibition [9]: -1.45% (inactive)
mean signal [14]: 238 (inactive)
red/green cell ratio (normalised) [10]: 1.17 (inactive)
normalised cell number [10, 17]: 1.23
normalised cell number [10, 18]: 1.44
z-score [11, 19]: -0.413 (inactive) and 0.577 (inactive) and -0.221 (inactive)
z-score [11, 20]: -0.261 and 0.0412 and -1.15
viability ([16]; at 0.000305 µM, OCI-C5x cells, with rucaparib 10 µM, 100% = cells with rucaparib alone): 117% (inactive)
viability ([16]; at 0.000305 µM, OCI-C5x cells, without rucaparib): 95% (active)
viability ([16]; at 0.000305 µM, OCI-P5x cells, with rucaparib 20 µM, 100% = cells with rucaparib alone): 99.4% (active)
viability ([16]; at 0.000305 µM, OCI-P5x cells, without rucaparib): 103% (inactive)
viability ([16]; at 0.00122 µM, OCI-C5x cells, with rucaparib 10 µM, 100% = cells with rucaparib alone): 108% (inactive)
viability ([16]; at 0.00122 µM, OCI-C5x cells, without rucaparib): 102% (inactive)
viability ([16]; at 0.00122 µM, OCI-P5x cells, with rucaparib 20 µM, 100% = cells with rucaparib alone): 100% (inactive)
viability ([16]; at 0.00122 µM, OCI-P5x cells, without rucaparib): 109% (inactive)
viability ([16]; at 0.00488 µM, OCI-C5x cells, with rucaparib 10 µM, 100% = cells with rucaparib alone): 110% (inactive)
viability ([16]; at 0.00488 µM, OCI-C5x cells, without rucaparib): 99.5% (active)
viability ([16]; at 0.00488 µM, OCI-P5x cells, with rucaparib 20 µM, 100% = cells with rucaparib alone): 112% (inactive)
viability ([16]; at 0.00488 µM, OCI-P5x cells, without rucaparib): 106% (inactive)
viability ([16]; at 0.0195 µM, OCI-C5x cells, with rucaparib 10 µM, 100% = cells with rucaparib alone): 111% (inactive)
viability ([16]; at 0.0195 µM, OCI-C5x cells, without rucaparib): 109% (inactive)

From PubChem BioAssay
